A selection: hits, their analogues and other compounds. The true share with any hit is near 1.5%.
AF4-AF9 inh = MLL-AF4/AF9 protein interaction inhibition | AlphaScreen, biotin-AF4 peptide binding to FLAG-AF9 | P42568 | inhibition, % at 10 µM | 0.47% of 350,000 active;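 active = every replicate reaching a set inhibition limit, whatever the replicate mean, cut at about 25% in these data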
RAD52 anneal inh = RAD52 (human) annealing inhibition; inhibition, % at 18.7 µM; P43351; 0.46% of 360,000 active; recombinant RAD52 DNA annealing, FRET fluorescence;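 active = every replicate showing at least 50% inhibition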
Target sequence (P43351 whole entry, looked up): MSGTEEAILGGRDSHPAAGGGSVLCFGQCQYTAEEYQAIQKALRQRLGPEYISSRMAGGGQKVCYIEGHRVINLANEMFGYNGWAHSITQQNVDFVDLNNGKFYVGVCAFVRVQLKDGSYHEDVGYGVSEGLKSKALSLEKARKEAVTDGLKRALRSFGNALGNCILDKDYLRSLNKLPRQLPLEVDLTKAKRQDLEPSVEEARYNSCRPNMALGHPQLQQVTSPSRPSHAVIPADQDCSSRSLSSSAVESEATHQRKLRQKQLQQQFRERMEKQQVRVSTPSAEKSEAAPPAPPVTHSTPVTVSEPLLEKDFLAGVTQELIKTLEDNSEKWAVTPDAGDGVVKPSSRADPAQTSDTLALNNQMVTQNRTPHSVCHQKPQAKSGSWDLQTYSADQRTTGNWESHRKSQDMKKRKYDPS
miR122 inh = miR-122 inhibition in Huh7 cells | Huh7 miR-122 Renilla luciferase sensor, 48 h; neutral wells = 0, positive control = 100 | activation (reporter increase), % at 12.5 µM | 0.3% of 340,000 active | AID 602342;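 active = mean replicate activation score at least 90 and every replicate individually at or above 90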;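 also: higher luciferase means less miR-122 activity so hits act as miR-122 inhibitors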
Casp6 inh = blocks human caspase-6 cleavage activity. inhibition, % at 12.5 µM. 0.53% of 350,000 active. purified caspase-6, Z-VEID-R110 cleavage fluorescence;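 active = mean inhibition across replicates at least about 35%, with every replicate also reaching that limit, limit read from the data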
NSD2 inh = inhibitors of human histone methyltransferase NSD2; NSD2 peptide methylation, AlphaScreen, 120 min; O96028; inhibition, % at 12.5 µM; 0.54% of 310,000 active; in the data active = inhibition above about 50%
A number is an active result; ! = a repeat was not active; [ ] = dose if it differs, or a comment.

`CC1=CC2=NC(=O)/C(=C\c3cccn3CCOc3ccccc3C)C(=N)N2O1` gave AF4-AF9 inh inactive, RAD52 anneal inh inactive, miR122 inh 147, Casp6 inh inactive and NSD2 inh inactive.
Screening CCCNC(=O)Nc1ccc2c(c1)OC[C@H](C)N(Cc1ccc(-c3ccccn3)cc1)C[C@H](C)[C@@H](OC)CN(C)C2=O returned AF4-AF9 inh inactive, RAD52 anneal inh inactive and Casp6 inh inactive.
`CCN(CC)CCCN(C(=O)c1cccs1)c1nc(-c2ccc(OC)cc2)cs1` gave miR122 inh inactive.
`COC(=O)c1ccc(CSc2ncnc3c2sc2nc(N4CCOCC4)c4c(c23)CCCC4)o1` gave miR122 inh inactive and NSD2 inh inactive.
O=C(O)c1ccc(Nc2c3ccccc3nc3ccccc23)cc1 was read as AF4-AF9 inh inactive, RAD52 anneal inh inactive, miR122 inh inactive, Casp6 inh inactive and NSD2 inh inactive.
`C[C@@H]1CN([C@H](C)CO)C(=O)Cc2cc(NC(=O)CCCN(C)C)ccc2O[C@@H]1CN(C)CC1CCCCC1` gave AF4-AF9 inh inactive, RAD52 anneal inh inactive, miR122 inh inactive and Casp6 inh inactive.
`CCC(=O)Nc1ccc2c(c1)C(=O)N(C)C[C@H](OC)[C@H](C)CN(C(=O)CC)[C@H](C)CO2` gave AF4-AF9 inh inactive, RAD52 anneal inh inactive and Casp6 inh inactive.
`CCOC(=O)Nc1ccc(S(=O)(=O)Nc2nc(C)cc(C)n2)cc1` gave AF4-AF9 inh inactive, RAD52 anneal inh inactive, miR122 inh inactive, Casp6 inh inactive and NSD2 inh inactive.
`COc1ccc(NS(=O)(=O)c2cc(C)ccc2OC)cc1OC` gave miR122 inh 95 and NSD2 inh inactive.
`C=CCn1c(=N)c(C(=O)NCCCOC)cc2c(=O)n3cccc(C)c3nc21` gave miR122 inh inactive and NSD2 inh inactive.
For CC(C)NC(=O)N(C)C[C@H]1Oc2ccc(NS(=O)(=O)c3cccs3)cc2C(=O)N([C@H](C)CO)C[C@H]1C the results were miR122 inh inactive.
For C[C@@H]1CN([C@@H](C)CO)C(=O)c2cc(C#CCN(C)C)cnc2O[C@@H]1CN(C)C(=O)c1cccnc1 the results were AF4-AF9 inh inactive, RAD52 anneal inh inactive, miR122 inh inactive and Casp6 inh inactive.
For Cc1cnc(C)c(N2CCN(Cc3nc(-c4ccc(C)o4)oc3C)CC2)n1 the results were AF4-AF9 inh inactive, RAD52 anneal inh inactive, Casp6 inh inactive and NSD2 inh inactive.
Screening O=C(N/N=C/c1cc(Br)c(Br)o1)C(O)c1ccccc1 (configuration not stated) returned AF4-AF9 inh inactive, RAD52 anneal inh inactive, Casp6 inh 40 and NSD2 inh inactive.
Screening COc1cc(/C=C2\SC(=Nc3ccc(Cl)c(C(=O)O)c3)NC2=O)c(Br)c(Br)c1O returned AF4-AF9 inh inactive, RAD52 anneal inh inactive, miR122 inh inactive, Casp6 inh 35 and NSD2 inh inactive.
Cc1cc2c(=Cc3ccc(N(C)C)cc3)c3ccccc3n2[n+]1C was read as AF4-AF9 inh 30, RAD52 anneal inh inactive, Casp6 inh inactive and NSD2 inh 55.
COC(=O)CCCC1=CC2=CC(=O)C(C)(OC(=O)c3cccs3)C(=O)C2=CN1Cc1ccccc1 (configuration not stated) was read as AF4-AF9 inh inactive, RAD52 anneal inh inactive, miR122 inh inactive and Casp6 inh inactive.
C#CCn1c(=NC(=O)c2ccco2)sc2cccc(Cl)c21 was read as AF4-AF9 inh 31, RAD52 anneal inh inactive, miR122 inh inactive, Casp6 inh inactive and NSD2 inh inactive.
For Cc1ccc(C)c(N2CCN(CCCNC(=O)CCC(=O)N3CCOc4ccc(Cl)cc43)CC2)c1 the results were AF4-AF9 inh inactive, RAD52 anneal inh inactive, Casp6 inh inactive and NSD2 inh inactive.
For C[C@H]1CN([C@@H](C)CO)S(=O)(=O)c2ccc(Br)cc2O[C@H]1CN(C)S(=O)(=O)c1ccccc1F the results were AF4-AF9 inh inactive, RAD52 anneal inh inactive, miR122 inh 178.6![16.7 µM] and Casp6 inh inactive.
CCOc1ccccc1C(=O)N1CCN(c2cccc(Cl)c2)CC1 was read as miR122 inh 138.8 and NSD2 inh inactive.
CO[C@H]1CN(C)C(=O)c2ccc(NC(=O)Nc3ccc(Cl)c(Cl)c3)cc2OC[C@H](C)NC[C@@H]1C was read as AF4-AF9 inh inactive, RAD52 anneal inh 51, miR122 inh inactive and Casp6 inh inactive.
`O=C(Nc1sc2c(c1C(=O)O)CCC2)c1ccco1` gave RAD52 anneal inh inactive, miR122 inh 123, Casp6 inh inactive and NSD2 inh inactive.
For Cc1ccccc1NC1=C/C(=N\S(=O)(=O)c2ccc(C(=O)O)cc2)c2ccccc2C1=O the results were AF4-AF9 inh inactive, RAD52 anneal inh inactive, miR122 inh inactive, Casp6 inh 99 and NSD2 inh 139.
COc1ccc(C)cc1Nc1n[n+](-c2ccccc2)c(-c2ccc(OC)c(OC)c2OC)s1 was read as RAD52 anneal inh inactive, miR122 inh inactive and Casp6 inh inactive.
Screening COc1ccc(S(=O)(=O)N(C)C[C@H]2Oc3ccc(NC(=O)Nc4ccc(C(F)(F)F)cc4)cc3C(=O)N([C@H](C)CO)C[C@H]2C)cc1 returned AF4-AF9 inh inactive, RAD52 anneal inh inactive, miR122 inh 136[16.7 µM] and Casp6 inh inactive.
For Cc1cc(C)cc(-n2c3ccc(NC(=O)Cc4cccc5ccccc45)cc3c(=O)n2C)c1 the results were AF4-AF9 inh inactive, RAD52 anneal inh inactive, miR122 inh inactive, Casp6 inh inactive and NSD2 inh inactive.
COc1ccc(F)cc1C1=CC(=O)C[C@H](c2ccc3c(c2)OCO3)C1 was read as AF4-AF9 inh inactive, RAD52 anneal inh inactive, miR122 inh inactive and Casp6 inh 52.
Screening O=[N+]([O-])c1ccccc1/C=C\C=N\N1CCN(c2ccccc2)CC1 returned AF4-AF9 inh 42, RAD52 anneal inh inactive, miR122 inh inactive, Casp6 inh inactive and NSD2 inh 93.
For c1ccc2c(c1)sc1nnnn12 the results were miR122 inh inactive and NSD2 inh inactive.
Screening O=C(C1CC1)N1CC(=O)N2[C@@H](CO)[C@@H](c3ccc(C#CC4CCCC4)cc3)[C@@H]2C1 returned AF4-AF9 inh inactive, RAD52 anneal inh inactive and Casp6 inh inactive.
CCCCOc1ccc(S(=O)(=O)Nc2ccc(NC(C)=O)cc2)cc1 was read as miR122 inh 205 and NSD2 inh inactive.
CN(C)c1ccc(/C=C/c2ccc3c4ccccc4ccc3[n+]2-c2ccccc2)cc1 was read as AF4-AF9 inh 94, RAD52 anneal inh inactive, miR122 inh inactive and Casp6 inh 38.
For O=C(Cc1cccnc1)N[C@@H]1CC[C@H](CCNS(=O)(=O)c2ccccc2Cl)O[C@@H]1CO the results were AF4-AF9 inh inactive, RAD52 anneal inh inactive and Casp6 inh inactive.
For CCCC(=O)Nc1ccccc1NC(=O)CCC the results were miR122 inh inactive and NSD2 inh inactive.
CC1=NN(c2cccc(F)c2)C(=O)/C1=C/c1ccc(N(C)C)cc1 was read as AF4-AF9 inh inactive, RAD52 anneal inh inactive, miR122 inh inactive, Casp6 inh inactive and NSD2 inh inactive.

Bioassay records from PubChem BioAssay.
